Pf Dd2 inh: Plasmodium falciparum Dd2 growth inhibition; P. falciparum Dd2 growth, SYBR Green, 72 h; Potency, µM (top dose mostly 28.9 µM), for the others: top-dose activity, negative = inhibition, most hits filed as inhibitors; 120,000 compounds, 4.3% hits; AID 1347417; active = well fitted inhibition curve with a large enough effect;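 note: plate controls were DMSO vehicle for no effect and reference drug for full effect; nearly all actives have a fitted effect of over 65% in size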
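Infected erythrocytes (Dd2, 0.3% parasitemia, 2.5% hematocrit final) are added to compound in RPMI-1640/Albumax II medium, grown 72 h at 37C in low oxygen, then lysed with saponin/Triton-X containing SYBR Green and read by fluorescence.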
* marks the source's active call; other numbers are inactive results; [ ] = dose if it differs, or a comment. Only a selection was taken, and hits are over-represented in it overall. Potency is the fitted concentration of half-maximal effect.

What do the screens show for `CCn1ncc(N2CCCC(CC(=O)NCc3ccccc3C)C2)cc1=O` (stereo not drawn)?
Pf Dd2 inh: -16%

How did O=C(NC1CC(=O)N(c2cccc(F)c2)C1)c1ccc(S(=O)(=O)N2CCOCC2)cc1 (stereo not drawn) do in these assays?
Pf Dd2 inh: 40%

What do the screens show for `C[C@@H]1CN(C(=O)c2cccnc2N(C)C2CCCCC2)C[C@@]1(O)C1CCC1`?
Pf Dd2 inh: inactive

How did CCCS(=O)(=O)N1CC(=O)N(c2ccc(C)cc2C)C(C)(C(=O)NC2CCCCCC2)C1 (stereo not drawn) do in these assays?
Pf Dd2 inh: 39%

How did Cc1ccc(CN2CCC3(CC2)CN[S+](=O)([O-])c2ccccc2N3)cc1 do in these assays?
Pf Dd2 inh: 5µM*

What do the screens show for `CCc1cc(=O)n(CC(=O)Nc2ccccc2C)c(-c2ccccc2)n1`?
Pf Dd2 inh: 10µM*

Results for COC(=O)[C@@H]1Cc2c([nH]c3ccccc23)[C@H]2C[C@@H](N3CCOCC3)C[C@@H](c3ccc(F)cc3)N21 ?
Pf Dd2 inh: -14%

Results for CCOC(=O)c1cc(-c2ccccc2)n(CCC(=O)NCc2ccccc2Cl)c1C ?
Pf Dd2 inh: inactive

Results for Cc1cccc(CCNC(=O)CN(c2ccc(C(C)C)cc2)S(=O)(=O)c2c(C)nn(C)c2C)c1 ?
Pf Dd2 inh: 10µM*

How did O=C(Nc1ccccc1)C1=NO[C@@H]2CN(c3ccnc(N4CCOCC4)c3)C[C@H]12 do in these assays?
Pf Dd2 inh: -24%[44.1 µM]

What do the screens show for `O=c1[nH]c(C2CCCN(Cc3ccccc3)C2)nn1-c1ccc(Cl)cc1` (stereo not drawn)?
Pf Dd2 inh: inactive

What do the screens show for `CC(C)CCCC1CN(S(=O)(=O)c2ccsc2)CCO1` (stereo not drawn)?
Pf Dd2 inh: inactive

Results for CCS(=O)(=O)c1ncc(N(Cc2ccccc2)Cc2ccco2)c(C(=O)Nc2ccccc2C)n1 ?
Pf Dd2 inh: -16%

What do the screens show for `Cc1ccc(CNC(=O)c2ccc3c(c2)nc2n3CCOC2)cc1`?
Pf Dd2 inh: 23%

Results for CS(=O)(=O)Nc1ccc(C2(C(=O)O)CCCCC2)cc1 ?
Pf Dd2 inh: -6%

Results for Fc1ccc(-c2noc([C@@H]3Cc4nc[nH]c4CN3Cc3ccccc3)n2)cc1Cl ?
Pf Dd2 inh: inactive

What do the screens show for `O=C(NC1CCN(c2cc(-c3cccs3)[nH]n2)CC1)c1ccc(F)c(Cl)c1`?
Pf Dd2 inh: inactive

Results for COc1cccc(CNCc2cccn2-c2nnc(N3CCN(c4ccccc4)CC3)s2)c1 ?
Pf Dd2 inh: 10µM*

What do the screens show for `CCOc1ccc(Cl)cc1CN(C)Cc1cc2n(n1)CCCNC2`?
Pf Dd2 inh: 5.6µM*

Results for O=C(NC1CCCN(c2cc(-c3ccccc3)[nH]n2)C1)c1ccccc1Br (stereo not drawn) ?
Pf Dd2 inh: inactive

How did CN(Cc1ccncc1)Cc1cccn1C do in these assays?
Pf Dd2 inh: inactive

How did CCCOc1ccc(CNC(=O)c2ccc(-n3c(C)cc4c3CCC(C)C4)cc2)cc1 (stereo not drawn) do in these assays?
Pf Dd2 inh: 432%[5.79 µM]

What do the screens show for `CNC(=O)[C@@H](Cc1ccccc1)N1CCC[C@H]1C(=O)NC1CCOCC1`?
Pf Dd2 inh: inactive

Results for COc1ccc(-c2cn3nc(SCC(=O)Nc4cc(C)cc(C)c4)ccc3n2)cc1 ?
Pf Dd2 inh: 14%

What do the screens show for `O=C(c1ccccc1)N(C1CC1)C1CCOC2(CCNCC2)C1` (stereo not drawn)?
Pf Dd2 inh: 2%

What do the screens show for `O=C(NC1CCCCCC1)c1ccc2c(c1)sc1nc(-c3ccccc3)cn12`?
Pf Dd2 inh: 10µM*

How did Cn1c(CCNC(=O)C2(Cc3ccccc3)CCCCC(=O)N2)nc2ccccc21 (stereo not drawn) do in these assays?
Pf Dd2 inh: -29%

Results for NC(=O)CSc1nc2c(oc3ccccc32)c(=O)n1-c1ccccc1F ?
Pf Dd2 inh: 31%

How did CCn1c(=O)c2sccc2n2c(CCCC(=O)N3CCN(c4cc(C)ccc4C)CC3)nnc12 do in these assays?
Pf Dd2 inh: -12%

Results for O=C(C1CCC1)N1CC(Oc2ccccc2-c2nc(-c3cnccn3)no2)C1 ?
Pf Dd2 inh: 10µM*

What do the screens show for `COc1ccc(-c2cn3nc(N4CCC(C(=O)Nc5cc(Cl)ccc5OC)CC4)sc3n2)cc1`?
Pf Dd2 inh: inactive

How did COCc1nc(C2CCN(S(=O)(=O)c3cccc(OC)c3)C2)no1 (stereo not drawn) do in these assays?
Pf Dd2 inh: -18%

What do the screens show for `CNC(=O)[C@@H]1C[C@H](N)CN1C(=O)c1ccc(OC)c(OC)c1OC`?
Pf Dd2 inh: -16%

How did CC1CCC2(CC1)OCC(C(=O)NCc1ccccc1F)N2C(=O)c1ccc(F)cc1 (stereo not drawn) do in these assays?
Pf Dd2 inh: inactive

How did O=C1CCCCC(Cc2ccccc2)(C(=O)NCc2cccc(C(F)(F)F)c2)N1 (stereo not drawn) do in these assays?
Pf Dd2 inh: inactive

Results for COc1cc(C)c2c(c1C)C[C@H](C(C)C(=O)N1CCN(CCO)CC1)CC2 (stereo partly drawn) ?
Pf Dd2 inh: inactive

What do the screens show for `c1ccc(Cn2nc(C3CCOC3)nc2-c2ccoc2)cc1` (stereo not drawn)?
Pf Dd2 inh: -2%

How did O=C(c1ccoc1)N1CCCCC1c1nc(CCOCC2CCOCC2)no1 (stereo not drawn) do in these assays?
Pf Dd2 inh: 6%

How did COCCc1noc(Cn2nc(-c3ccccc3)c3ccccc3c2=O)n1 do in these assays?
Pf Dd2 inh: -7%

What do the screens show for `CCOc1ccc(-c2cc(C(=O)N3CCN(c4cccc(C)c4)C(C)C3)c3ccccc3n2)cc1` (stereo not drawn)?
Pf Dd2 inh: -29%

Results for COCc1nncn1C1CCN(C(=O)c2ccc(Cl)s2)CC1 ?
Pf Dd2 inh: -4%

How did CN(C)C(=O)c1ccc(-c2ccccc2N(C)C)nc1 do in these assays?
Pf Dd2 inh: -1%

Results for O=C1CCN(C(=O)[C@@H]2CCCN2)CCCCCCN1 ?
Pf Dd2 inh: 28%

Results for Cc1nn2c(c1-c1ccccc1-c1ccccc1)N(Cc1cccc(O)c1)CCC2 ?
Pf Dd2 inh: 0.79µM*

What do the screens show for `O=C(NCc1ccccc1)C1Cn2cccc2C(=O)N1Cc1cccnc1` (stereo not drawn)?
Pf Dd2 inh: 8%

What do the screens show for `COc1ccc(C(=O)N2CCCn3nc(C)c(-c4ccccc4-c4ccccc4)c32)cc1`?
Pf Dd2 inh: 10µM*

What do the screens show for `CS(=O)(=O)NC1CCN(c2cc(C3CC(N)C3)nc(N)n2)CC1` (stereo not drawn)?
Pf Dd2 inh: 0%

What do the screens show for `CCCNC(=O)C1COC2(CCN(C(=O)CC(C)(C)C)CC2)N1C(=O)c1cccc(OC)c1` (stereo not drawn)?
Pf Dd2 inh: -3%

Results for CN1CCC(C(=O)N2Cc3ccccc3CC3(CCCCN3Cc3ccncc3)C2)CC1 (stereo not drawn) ?
Pf Dd2 inh: 8.9µM*

What do the screens show for `Cc1csc2nc(COc3ccccc3NC(=O)c3ccccc3Cl)cc(=O)n12`?
Pf Dd2 inh: -13%

How did O=C(Nc1ccc(F)c(Cl)c1)C1CCN(C(=O)c2ccc(F)cc2)CC1 do in these assays?
Pf Dd2 inh: 9%

Results for CS(=O)(=O)N1CCC(C2CCN(C(=O)Cc3cccnc3)C2)CC1 (stereo not drawn) ?
Pf Dd2 inh: 9%

Results for CCc1ccc(NC(=O)Cn2nnc(C(=O)Nc3cc(C)ccc3OC)c2N)cc1 ?
Pf Dd2 inh: 19%

What do the screens show for `Clc1ccc(-c2csc(-c3nc(-c4ccc(Br)s4)cs3)n2)cc1`?
Pf Dd2 inh: 8%

Results for CCCNC(=O)CCN(CCCOC)C(=O)c1cc(C)oc1C ?
Pf Dd2 inh: -17%
